Screens deposited in PubChem BioAssay by National Center for Advancing Translational Sciences (NCATS).
Tau FP inhib = qHTS for Inhibitors of Tau Fibril Formation, Fluorescence Polarization. K18 P301L tau heparin fibrillization, Alexa594 FP, 6 h. 0.39% of 280,000 active. Potency, µM (series often up to 57.7 µM), for inactives: at the top dose activity, negative = inhibition, most hits filed as inhibitors. AID 1468, 2008; further: nearly all actives have a fitted effect of over 55% in size
Target sequence (P10636 561-689 P618L limits assumed): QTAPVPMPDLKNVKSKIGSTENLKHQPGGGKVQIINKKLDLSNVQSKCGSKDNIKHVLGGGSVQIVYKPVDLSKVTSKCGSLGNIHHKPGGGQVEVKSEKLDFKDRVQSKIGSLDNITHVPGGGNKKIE
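Heparin (20 uM) drove fibril formation of recombinant tau K18 P301L, 15 uM unlabeled with 0.24 uM Alexa 594 label, for 6 hr at 37 C in 100 mM sodium acetate pH 7. Fluorescence polarization (555/632 nm) read 1 hr after 30 uM ThT.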
Tau fluor cs = Counterscreen qHTS for Inhibitors of Tau Fibril Formation, Fluorescence Polarization. tau K18 P301L Alexa594 fluorescence, heparin fibrillization. Potency, µM (top dose mostly 57.7 µM), for the others: at the top dose activity change, negative = decrease. 0.93% of 280,000 active. AID 1463, 2008; further: nearly all actives have a fitted effect of over 55% in size
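Human K18 P301L tau (15 uM unlabeled plus 0.24 uM Alexa 594-labeled, final) in 100 mM sodium acetate pH 7 was mixed with compound and 20 uM heparin and incubated 6 hr at 37 C.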
RGS12 GoLoco inh = qHTS Assay for Inhibitors of RGS12 GoLoco Motif Activity (Red Fluorophore) | Potency, µM (highest dose often 61.6 µM), without a hit: top-dose activity, negative = inhibition, actives largely listed as inhibitors | AID 880, 2007 | Guanine nucleotide-binding protein G(i) subunit alpha-1 (Homo sapiens), P63096 | 0.44% of 230,000 active | Gai1:RGS12 GoLoco peptide FP, rhodamine, 10 min; active means well fitted inhibition curve with a large enough effect, not every such curve was filed as active; inactive means no such curve, though single readings can be large or run the other way; further: nearly all actives have a fitted effect of over 30% in size
Tau fibril ThT = qHTS for Inhibitors of Tau Fibril Formation, Thioflavin T Binding. Microtubule-associated protein tau (Homo sapiens), P10636. recombinant tau K18 P301L, heparin-induced fibrillization, ThT fluorescence. Potency, µM (titrated, usually from 57.4 µM), inactives show top-dose activity, negative = inhibition, most hits filed as inhibitors. 2.1% of 270,000 active. AID 1460, 2008; further: nearly all actives have a fitted effect of over 55% in size
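Fibril formation assay: tau K18 P301L at 15 uM with trace Alexa 594 label, heparin inducer 20 uM, pH 7 sodium acetate buffer, 37 C for 6 hr; endpoint ThT signal.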
TR SRC2 fluor cs = Total Fluorescence Counterscreen for Inhibitors of the Interaction of Thyroid Hormone Receptor and Steroid Receptor Coregulator 2; TRb/SRC2 Texas Red total fluorescence interference; Potency, µM (doses to about 106 µM), for the others: at the top dose fluorescence change, negative = quenching; 0.29% of 280,000 active; active means well fitted curve in either direction with a large enough effect; inconclusive means small, poorly fitted or top-dose-only effect
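Flags fluorescent or light-absorbing compounds by total fluorescence, S + 2P, at 555 nm excitation and 632 nm emission. Mixture: 20 nM Texas Red SRC2 peptide, 0.6 uM human TRb LBD, 1 uM T3, 5% DMSO; compound exposure 5 h at ambient temperature.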
TRb-SRC2 inh = qHTS for Inhibitors of the Interaction of Thyroid Hormone Receptor and Steroid Receptor Coregulator 2 | Thyroid hormone receptor beta (Homo sapiens), P10828 | TRbeta-SRC2 peptide binding, fluorescence polarization; receptor liganded with 1 µM T3 | Potency, µM (top dose mostly 106 µM), without a hit: at the top dose activity change, negative = inhibition, usual class: inhibitors | 0.065% of 280,000 active | AID 1469, 2008;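 further: plate controls were bound peptide for no effect and peptide without receptor for full effect; nearly all actives have a fitted effect of over 50% in size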
Target sequence (P10828 whole entry, looked up): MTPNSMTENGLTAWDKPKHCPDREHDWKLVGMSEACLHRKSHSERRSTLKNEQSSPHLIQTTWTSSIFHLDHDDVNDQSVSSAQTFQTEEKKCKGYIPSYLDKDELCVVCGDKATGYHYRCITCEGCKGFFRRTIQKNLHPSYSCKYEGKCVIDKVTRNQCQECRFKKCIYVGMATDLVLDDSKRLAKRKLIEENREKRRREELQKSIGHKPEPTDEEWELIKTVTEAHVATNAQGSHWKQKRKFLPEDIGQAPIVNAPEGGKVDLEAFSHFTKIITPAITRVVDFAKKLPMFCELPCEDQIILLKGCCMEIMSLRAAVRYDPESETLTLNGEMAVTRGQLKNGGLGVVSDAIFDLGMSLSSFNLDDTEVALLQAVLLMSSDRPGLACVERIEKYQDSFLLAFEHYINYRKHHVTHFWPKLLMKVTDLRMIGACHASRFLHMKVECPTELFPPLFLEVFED
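Each compound concentration gave % activity, normalized to unbound and bound Texas Red SRC2 controls, from polarization read after 5 hr ambient incubation with T3-loaded human TRb LBD.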
The depositor's hits bear a star; ? = inconclusive; · = no result shown; [ ] = dose if it differs, or a comment. Compounds with a hit are over-represented: about 3.2% of the library has one in this group of screens. Unless noted, the call rests on the fitted dose curve; in most records, active means well fitted curve in the direction sought with a large enough effect; inconclusive means small, poorly fitted or top-dose-only effect, or another doubt; inactive means no such curve, though single readings can be large; an effect the other way counts as inactive or inconclusive. Unless noted, on the % scale 0 is the no-effect control and ±100 the full control effect; potency means the concentration at half of the fitted maximal effect.

SMILES | Tau FP inhib | Tau fluor cs | RGS12 GoLoco inh | Tau fibril ThT | TR SRC2 fluor cs | TRb-SRC2 inh
CCCCCC[N+](C)(C)CCSSCC[N+](C)(C)CCCCCC | ? | -23% | -37% | 7.1µM* | -2% | -20%
O=C(O)CC[C@@H](C(=O)O)N1C(=O)[C@@H]2[C@@H]3CC[C@H](C3)[C@@H]2C1=O | · | · | 2%[14.2 µM] | · | · | ·
COc1ccc(CCNc2nc3ccccc3c3nc(-c4cccc(C)c4)nn23)cc1OC | -7% | ? | · | ? | -14% | 1%
Oc1c(Br)cc(C=Nc2ccc3nc(-c4ccccc4)[nH]c3c2)c(O)c1Br | ? | 4.5µM*[quencher] | 63% | 4.5µM* | ? | 17%
CCCSc1nnc(Nc2ccccc2C)s1 | 3% | -7% | 3% | -4% | -4% | -7%
COc1ccc(OC)c(NC(=O)CSc2nnc3ccc4ccccc4n23)c1 | 4% | -8% | · | -10% | -19% | 1%
CCOc1cc(CNS(=O)(=O)c2ccc3c(c2)CC(=O)N3C)cc(OCC)c1OCC | 5% | 4% | · | 1% | 18µM*[quencher] | -12%
O=C(NCCSc1c(-c2ccc(Cl)cc2)[nH]c2ccccc12)c1ccc(S(=O)(=O)N2CCOCC2)cc1 | -14% | 4µM*[quencher] | · | -6% | -2% | 1%
C=CCn1c(-c2cc3cccc(OC)c3o2)n[nH]c1=S | -5% | -6% | 6% | ? | -2% | -3%
Cc1cccc(NC(=O)NCc2ccc3c(c2)cc(C)n3C)c1 | 6% | -14% | -5% | 0% | 23% | -15%
O=C(Nc1ccc(C(F)(F)F)cc1)c1cc(S(=O)(=O)NCC2COc3ccccc3O2)ccc1F (configuration not stated) | 13µM* | ? | -1% | 7% | -6% | 3%
ClCCCl | · | · | 5% | · | -3%[201 µM] | -1%[201 µM]
CC(C)(C)/C(O)=C/c1nc2ccccc2oc1=O | -6%[2.34 µM] | -4% | -1% | -2% | -9% | -2%
CC1CCN(c2nc(-c3ccc(C(C)(C)C)cc3)nc3ccccc23)CC1 | -8% | -21% | · | -17% | 0% | 6%
COc1ccc(-n2c(C)cc(/C=C3/SC(=S)N(C)C3=O)c2C)cc1 | -7% | -24% | 7% | ? | -1% | -1%
CCCN(C(=O)c1ccc2c(=O)n3c(nc2c1)CCCCC3)c1cccc(Cl)c1 | -7% | -11% | · | -15% | -2% | 2%
Cc1[nH]c2ccccc2c1/C=N/NC(N)=S | -2% | -18% | 5% | ? | -2% | 1%
Cc1ccc(C)c(NC(=O)c2cc(=O)c3cc(C)cc(C)c3o2)c1 | -1% | 3% | · | 1% | -4% | 4%
CCOCCCNc1nc2c(C)cccn2c(=O)c1/C=C1\SC(=S)N(C(C)CC)C1=O (configuration not stated) | 22µM* | -1% | 110% | ? | -8% | -6%
CCCCc1nc2c(c3c1C[C@H](C)OC3)CN(C(=O)NCCc1c[nH]c3ccccc13)CC2 | 3%[11.6 µM] | 7%[11.6 µM] | 7%[14.2 µM] | 16%[11.5 µM] | -3%[11.2 µM] | 2%[11.2 µM]
CC(=O)Nc1ccc(N=Cc2c(O)c(C(=O)Nc3ccccc3)cc3ccccc23)cc1 | ? | -26% | 14µM* | 13µM* | 0% | -5%
C[C@@H]1C(=O)O[C@H]2C[C@@]34[C@H]5C[C@@H](C(C)(C)C)[C@]36[C@H](OC(=O)[C@H]6O)O[C@]4(C(=O)O5)[C@]21O | · | · | · | · | 1% | -2%
O=S(=O)(NCCS(=O)(=O)N1CCN(c2cccc(Cl)c2)CC1)c1ccc(F)cc1 | -11% | -14% | · | 12% | -6% | 0%
CCN(CC)S(=O)(=O)c1cccc(C(=O)/C=C2/N(C)c3ccccc3C2(C)C)c1 | 12% | -28% | -1% | -19% | 0% | 2%
CC1=NN(c2ccccc2)C(=O)/C1=C/c1cn(C)c2ccccc12 | 8% | ? | 4% | 2.8µM* | -1% | 4%
SMILES | Tau FP inhib | Tau fluor cs | RGS12 GoLoco inh | Tau fibril ThT | TR SRC2 fluor cs | TRb-SRC2 inh
NS(=O)(=O)c1ccc(CCNC(=O)c2ccc3nc(Cc4ccccc4)oc3c2)cc1 | -4% | -15% | · | ? | 3% | 7%
COCCN1Cc2cccc(C(=O)Nc3ccc(C(=O)OC)cc3)c2C1=O | ? | -7% | · | 5% | -2% | 9%
Cc1ccc(Nc2c(-c3c[nH]c4ccccc34)nc3cc(C)ccn23)cc1 | 3% | 11µM*[quencher] | · | ? | -14% | 3%
CCCCCCCOC(=O)c1ccccc1C(=O)OCCCCCCC | · | · | · | · | -6%[201 µM] | 2%[201 µM]
O=C(Nc1ccc(-c2nc3ccccc3s2)c(O)c1)c1ccc(Br)cc1 | -14% | -4% | · | ? | 4% | -2%
C=CS(=O)(=O)c1sc(Cl)c(N2CCOCC2)c1[N+](=O)[O-] | -2% | ? | -15% | 3.5µM* | -1% | -10%
O=C(NCC1CCN(c2ccc(S(=O)(=O)N3CCOCC3)cc2)CC1)c1ccc(Cl)cc1 | 1% | -29% | 1% | -16% | -1% | 5%
Cc1noc(NS(=O)(=O)c2ccc(N/C=C\C(=O)c3cccc4ccccc34)cc2)c1C | -5% | -16% | 14% | 10µM* | -7% | -2%
COc1ccc(N/C=C/C(=O)c2sc(-c3ccccc3)nc2C)cc1 | 8% | ? | 6% | 2.5µM* | -5% | -5%
CCOC(=O)c1c(C)oc2nc(C)nc(NCc3ccccc3OC)c12 | 3% | -9% | · | -9% | -5% | 6%
O=C(CSc1nnnn1-c1ccccc1)Nc1ccc(N2CCOCC2)c(Cl)c1 | 12% | -25% | 7.1µM* | -1% | -1% | -3%
CC(C)[C@H](NC(=O)[C@H](CCCCN)NC(=O)[C@@H](NC(=O)[C@@H]1CCCN1C(=O)[C@H](CCCN=C(N)N)NC(=O)[C@H](CCCN=C(N)N)NC(=O)[C@H](CCCCN)NC(=O)[C@H](CCCCN)NC(=O)CNC(=O)[C@@H](NC(=O)[C@@H]1CCCN1C(=O)[C@@H](N)CCCCN)C(C)C)C(C)C)C(=O)N[C@@H](Cc1ccc(O)cc1)C(=O)N1CCC[C@H]1C(=O)O | · | · | · | · | -3% | -1%
Cn1cc(S(=O)(=O)N2CCCCCC2)cc1C(=O)N1CCN(c2ccc(Cl)cc2)CC1 | 3% | -15% | · | -11% | -3% | 4%
C=CCOC(=O)CC(C)C | · | · | · | · | -4%[201 µM] | -2%[201 µM]
COCCc1nn2c(=O)cc(COC(=O)c3ccc(C(C)(C)C)cc3)nc2s1 | 4% | -3% | · | -16% | -7% | 6%
COc1cc(OC)c(NC(=O)Cn2c(SCc3ccccc3F)nc3cccnc32)cc1Cl | -17% | -16% | · | -1% | -10% | 3%
